According to PubChem BioAssay AID1159580 (chemical genetic matrix, 2015):
“And” between values parts separate entries of the source, which are not always exact repeats. Equal entries are not always repeated. Screen size: about 5,500 compounds; about 2,000 (36%) were called active. Not shown: some 18% with an inconclusive outcome. Rule as the data show it: active = normalized growth mostly below about 0.91 (no sharp cut-off); inconclusive = no clear call, values can overlap the other calls; inactive = mostly above about 0.92. This is one part of the list.

Assay: chemical genetic growth profiling, strain panel (AID 1159580);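 also: tested at 20 µM; growth read once vehicle control cultures reached saturation at 30 °C; 1 = growth at the plate median or of vehicle wells; lower values mean less growth of the strain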
Settings: S. cerevisiae deletion strains, growth OD

Measured: normalized growth

CCC[C@H](N[C@@H](C)C(=O)N1[C@H](C(=O)O)C[C@@H]2CCCC[C@@H]21)C(=O)OCC
inactive: locus YAL013W, strain DEP1, active compounds read low 1.01 | locus YAL021C, strain ccr4, active compounds read low 1.01 | locus YAL026C, strain drs2, active compounds read low 1.01 | locus YAL030W, strain snc1, active compounds read low 1.02 | locus YBL061C, strain skt5, active compounds read low 1.01 | locus YBR009C, strain hhf1, active compounds read low 1.01 | locus YBR021W, strain FUR4, active compounds read low 1.03 | locus YBR023C, strain chs3, active compounds read low 1.02 | locus YBR171W, strain sec66, active compounds read low 1.02 | locus YBR229C, strain ROT2, active compounds read low 1 | locus YBR231C, strain swc5, active compounds read low 1.02 | locus YBR279W, strain paf1, active compounds read low 1.01 | locus YCL011C, strain gbp2, active compounds read low 1.01 | locus YCL016C, strain dcc1, active compounds read low 1.01 | locus YCL029C, strain bik1, active compounds read low 1.04 | locus YCL069W, strain vba3, active compounds read low 1.02 | locus YCR088W, strain abp1, active compounds read low 1.02 | locus YDL005C, strain med2, active compounds read low 1.01 | locus YDL035C, strain GPR1, active compounds read low 1.01 | locus YDL040C, strain nat1, active compounds read low 1.01 | locus YDL074C, strain BRE1, active compounds read low 1.02 | locus YDL101C, strain DUN1, active compounds read low 1.01 | locus YDL134C, strain PPH21, active compounds read low 1.01 | locus YDL185W, strain tfp1, active compounds read low 1.02 | locus YDL192W, strain arf1, active compounds read low 1.02 | locus YDR001C, strain nth1, active compounds read low 1.01 | locus YDR069C, strain doa4, active compounds read low 1.03 | locus YDR101C, strain arx1, active compounds read low 1.01 | locus YDR137W, strain rgp1, active compounds read low 0.99 | locus YDR150W, strain NUM1, active compounds read low 1.02 | locus YDR159W, strain sac3, active compounds read low 1.02 | locus YDR162C, strain NBP2, active compounds read low 1.01 | locus YDR195W, strain ref2 1.04 | locus YDR297W, strain sur2, active compounds read low 1.02 | locus YDR318W, strain mcm21, active compounds read low 1.02 | locus YDR334W, strain swr1, active compounds read low 1.01 | locus YDR335W, strain msn5, active compounds read low 1.01 | locus YDR388W, active compounds read low 1.03 | locus YDR392W, strain spt3, active compounds read low 0.981 | locus YDR502C, strain sam2, active compounds read low 1.01 | locus YEL003W, strain gim4, active compounds read low 1.01 | locus YEL037C, strain rad23, active compounds read low 1.02 | locus YEL061C, strain CIN8 (second series), active compounds read low 1.01 | locus YEL061C, strain CIN8, active compounds read low 1 | locus YER015W, strain faa2, active compounds read low 1.01 | locus YER016W, strain bim1, active compounds read low 1.02 | locus YER110C, active compounds read low 1.02 | locus YER111C, strain swi4, active compounds read low 1.02 | locus YER155C, strain BEM2 (second series), active compounds read low 1.05 | locus YER155C, strain BEM2, active compounds read low 1 | locus YER167W, strain BCK2, active compounds read low 1.02 | locus YFR010W, strain ubp6, active compounds read low 1.03 | locus YGL078C, strain dbp3, active compounds read low 1.02 | locus YGL086W, strain mad1, active compounds read low 1.02 | locus YGL167C, strain pmr1, active compounds read low 1.02 | locus YGL173C, strain kem1, active compounds read low 1.01 | locus YGL227W, strain vid30, active compounds read low 1.02 | locus YGL240W, strain doc1, active compounds read low 1.03 | locus YGL248W, strain PDE1, active compounds read low 1.01 | locus YGL253W, strain hxk2, active compounds read low 1.02 | locus YGR078C, strain PAC10, active compounds read low 1.02 | locus YGR135W, strain pre9, active compounds read low 1.01 | locus YGR229C, strain SMI1, active compounds read low 1.02 | locus YGR252W, strain gcn5, active compounds read low 1.01 | locus YHR013C, strain ard1, active compounds read low 1.02 | locus YHR027C, strain rpn1, active compounds read low 1.02 | locus YHR030C, strain SLT2, active compounds read low 1.01 and 1 | locus YHR079C, strain IRE1 (second series), active compounds read low 1.01 | locus YHR079C, strain IRE1, active compounds read low 0.993 | locus YHR094C, strain hxt1, active compounds read low 1.02 | locus YHR129C, strain ARP1, active compounds read low 1.01 | locus YHR142W, strain chs7, active compounds read low 1.03 | locus YHR200W, strain rpn10, active compounds read low 1.03 | locus YIL066C, strain RNR3, active compounds read low 1.02 | locus YIL073C, strain SPO22, active compounds read low 1.03 | locus YIL125W, strain kgd1, active compounds read low 1.02 | locus YIR030C, strain dcg1, active compounds read low 1.01 | locus YJL092W, strain hpr5, active compounds read low 1.01 | locus YJL095W, strain BCK1 (second series), active compounds read low 1.02 | locus YJL095W, strain BCK1, active compounds read low 1.01 and 1 | locus YJL115W, strain asf1, active compounds read low 1.02 | locus YJL129C, strain trk1, active compounds read low 1.01 | locus YJL134W, strain LCB3, active compounds read low 1.02 | locus YJL154C, strain vps35, active compounds read low 1.01 | locus YJL164C, strain tpk1, active compounds read low 1.01 | locus YJL166W, strain qcr8, active compounds read low 1.04 | locus YJL168C, strain set2, active compounds read low 1.02 | locus YJL187C, strain SWE1 (second series), active compounds read low 1.01 | locus YJL187C, strain SWE1, active compounds read low 1.01 | locus YJR043C, strain POL32, active compounds read low 1.01 | locus YJR066W, strain TOR1, active compounds read low 0.96
